Assay results from ChEMBL document CHEMBL1961873, “Compounds: GSK PKIS; Assays: Nanosyn kinase panel” (2012).

Columns and labels:
[1] = target: Tyrosine-protein kinase Fyn (Homo sapiens) (UniProt P06241); settings: at 1 µM
[2] = target: Tyrosine-protein kinase HCK (Homo sapiens) (UniProt P08631); settings: at 0.1 µM
[3] = target: Tyrosine-protein kinase HCK (Homo sapiens) (UniProt P08631); settings: at 1 µM
[4] = target: Insulin-like growth factor 1 receptor (Homo sapiens) (UniProt P08069); settings: at 0.1 µM
[5] = target: Insulin-like growth factor 1 receptor (Homo sapiens) (UniProt P08069); settings: at 1 µM
[6] = target: Insulin receptor (Homo sapiens) (UniProt P06213); settings: at 0.1 µM
[7] = target: Insulin receptor (Homo sapiens) (UniProt P06213); settings: at 1 µM
[8] = target: Insulin receptor-related protein (Homo sapiens) (UniProt P14616); settings: at 0.1 µM
[9] = target: Insulin receptor-related protein (Homo sapiens) (UniProt P14616); settings: at 1 µM
[10] = target: T1, Tyrosine-protein kinase ITK/TSK (Homo sapiens) (UniProt Q08881); settings: at 0.1 µM
T1 sequence (whole entry): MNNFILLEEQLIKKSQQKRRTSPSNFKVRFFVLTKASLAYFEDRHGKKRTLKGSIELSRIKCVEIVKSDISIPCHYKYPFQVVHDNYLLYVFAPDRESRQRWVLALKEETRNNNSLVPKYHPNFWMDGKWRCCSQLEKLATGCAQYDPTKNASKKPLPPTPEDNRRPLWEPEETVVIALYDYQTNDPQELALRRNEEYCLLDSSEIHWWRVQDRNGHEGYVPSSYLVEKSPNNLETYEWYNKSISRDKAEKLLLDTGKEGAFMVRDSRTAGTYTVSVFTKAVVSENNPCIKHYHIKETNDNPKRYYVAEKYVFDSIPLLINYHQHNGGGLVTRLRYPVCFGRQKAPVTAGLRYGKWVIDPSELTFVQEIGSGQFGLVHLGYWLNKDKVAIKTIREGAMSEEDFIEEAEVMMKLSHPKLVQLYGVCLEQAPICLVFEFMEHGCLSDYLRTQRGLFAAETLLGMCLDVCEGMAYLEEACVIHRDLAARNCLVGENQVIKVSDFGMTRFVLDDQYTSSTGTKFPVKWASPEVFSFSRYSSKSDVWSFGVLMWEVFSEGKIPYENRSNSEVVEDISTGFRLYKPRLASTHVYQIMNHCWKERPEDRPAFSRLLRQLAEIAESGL

[11] = target: T1, Tyrosine-protein kinase ITK/TSK (Homo sapiens); settings: at 1 µM
[12] = target: Tyrosine-protein kinase JAK1 (Homo sapiens) (UniProt P23458); settings: at 0.1 µM
[13] = target: Tyrosine-protein kinase JAK1 (Homo sapiens) (UniProt P23458); settings: at 1 µM
[14] = target: Tyrosine-protein kinase JAK2 (Homo sapiens) (UniProt O60674); settings: at 0.1 µM
[15] = target: Tyrosine-protein kinase JAK2 (Homo sapiens) (UniProt O60674); settings: at 1 µM
[16] = target: T2, Tyrosine-protein kinase JAK3 (Homo sapiens) (UniProt P52333); settings: at 0.1 µM
T2 sequence (whole entry): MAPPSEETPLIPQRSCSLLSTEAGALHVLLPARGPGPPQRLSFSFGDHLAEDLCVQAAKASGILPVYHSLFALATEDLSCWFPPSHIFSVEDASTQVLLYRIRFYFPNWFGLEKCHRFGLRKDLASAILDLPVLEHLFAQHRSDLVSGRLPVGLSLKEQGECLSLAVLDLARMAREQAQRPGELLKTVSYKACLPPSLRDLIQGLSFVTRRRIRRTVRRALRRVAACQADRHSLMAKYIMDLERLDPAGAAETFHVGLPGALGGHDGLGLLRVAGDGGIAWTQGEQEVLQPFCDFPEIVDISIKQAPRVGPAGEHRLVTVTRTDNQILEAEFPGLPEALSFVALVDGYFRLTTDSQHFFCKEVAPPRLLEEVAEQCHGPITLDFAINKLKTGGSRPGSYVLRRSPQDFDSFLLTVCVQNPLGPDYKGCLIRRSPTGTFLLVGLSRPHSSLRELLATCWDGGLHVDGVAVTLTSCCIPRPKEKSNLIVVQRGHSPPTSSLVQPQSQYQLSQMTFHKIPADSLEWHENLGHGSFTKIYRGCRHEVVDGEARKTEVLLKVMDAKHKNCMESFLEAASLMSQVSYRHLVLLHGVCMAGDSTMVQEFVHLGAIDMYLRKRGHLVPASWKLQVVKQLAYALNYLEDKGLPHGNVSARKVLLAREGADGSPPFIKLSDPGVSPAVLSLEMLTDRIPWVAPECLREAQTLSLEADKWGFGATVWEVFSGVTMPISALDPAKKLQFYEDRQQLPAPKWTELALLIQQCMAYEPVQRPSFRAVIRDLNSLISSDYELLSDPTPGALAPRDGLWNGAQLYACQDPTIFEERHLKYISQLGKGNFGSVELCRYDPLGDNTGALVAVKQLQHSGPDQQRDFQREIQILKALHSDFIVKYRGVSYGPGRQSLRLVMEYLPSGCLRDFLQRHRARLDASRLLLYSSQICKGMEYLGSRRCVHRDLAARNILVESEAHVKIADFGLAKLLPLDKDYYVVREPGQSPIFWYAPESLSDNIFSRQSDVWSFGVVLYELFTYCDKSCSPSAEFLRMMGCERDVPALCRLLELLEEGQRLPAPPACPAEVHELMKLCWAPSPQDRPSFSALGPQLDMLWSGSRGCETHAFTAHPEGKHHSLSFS

[17] = target: T2, Tyrosine-protein kinase JAK3 (Homo sapiens); settings: at 1 µM
[18] = target: Vascular endothelial growth factor receptor 2 (Homo sapiens) (UniProt P35968); settings: at 0.1 µM
[19] = target: Vascular endothelial growth factor receptor 2 (Homo sapiens) (UniProt P35968); settings: at 1 µM
[20] = target: Mast/stem cell growth factor receptor Kit (Homo sapiens) (UniProt P10721); settings: at 0.1 µM;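 also: values are mean inhibition of KIT, from the GSK PKIS dataset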
Chain of Mast/stem cell growth factor receptor Kit (Homo sapiens) (P10721 whole entry): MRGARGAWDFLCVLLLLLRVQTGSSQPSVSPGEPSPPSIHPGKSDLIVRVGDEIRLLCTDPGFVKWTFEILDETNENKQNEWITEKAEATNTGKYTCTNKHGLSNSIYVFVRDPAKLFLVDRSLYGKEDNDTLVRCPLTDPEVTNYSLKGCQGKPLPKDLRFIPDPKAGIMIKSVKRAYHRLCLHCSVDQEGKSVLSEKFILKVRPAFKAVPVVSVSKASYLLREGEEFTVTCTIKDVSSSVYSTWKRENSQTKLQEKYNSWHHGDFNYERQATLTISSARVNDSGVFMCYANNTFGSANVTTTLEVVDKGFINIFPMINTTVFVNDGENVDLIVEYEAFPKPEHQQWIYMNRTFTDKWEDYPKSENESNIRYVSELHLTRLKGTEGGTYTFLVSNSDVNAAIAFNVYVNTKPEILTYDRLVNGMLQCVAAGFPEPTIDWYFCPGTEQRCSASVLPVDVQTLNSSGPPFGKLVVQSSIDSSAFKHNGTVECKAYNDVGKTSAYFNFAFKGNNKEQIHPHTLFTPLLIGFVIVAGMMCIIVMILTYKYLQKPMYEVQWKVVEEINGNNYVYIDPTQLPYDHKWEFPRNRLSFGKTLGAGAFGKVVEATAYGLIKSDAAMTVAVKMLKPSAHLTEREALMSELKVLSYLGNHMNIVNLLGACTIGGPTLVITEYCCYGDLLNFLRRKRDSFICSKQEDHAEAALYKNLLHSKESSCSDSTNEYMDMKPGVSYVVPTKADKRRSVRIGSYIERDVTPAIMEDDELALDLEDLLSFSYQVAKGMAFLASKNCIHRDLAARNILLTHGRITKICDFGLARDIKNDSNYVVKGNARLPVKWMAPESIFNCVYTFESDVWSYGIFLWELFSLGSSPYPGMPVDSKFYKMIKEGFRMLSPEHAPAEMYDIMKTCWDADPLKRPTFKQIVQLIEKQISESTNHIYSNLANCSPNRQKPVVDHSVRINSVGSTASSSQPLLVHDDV

Chain of Tyrosine-protein kinase Fyn (Homo sapiens) (P06241 2-537 limits assumed): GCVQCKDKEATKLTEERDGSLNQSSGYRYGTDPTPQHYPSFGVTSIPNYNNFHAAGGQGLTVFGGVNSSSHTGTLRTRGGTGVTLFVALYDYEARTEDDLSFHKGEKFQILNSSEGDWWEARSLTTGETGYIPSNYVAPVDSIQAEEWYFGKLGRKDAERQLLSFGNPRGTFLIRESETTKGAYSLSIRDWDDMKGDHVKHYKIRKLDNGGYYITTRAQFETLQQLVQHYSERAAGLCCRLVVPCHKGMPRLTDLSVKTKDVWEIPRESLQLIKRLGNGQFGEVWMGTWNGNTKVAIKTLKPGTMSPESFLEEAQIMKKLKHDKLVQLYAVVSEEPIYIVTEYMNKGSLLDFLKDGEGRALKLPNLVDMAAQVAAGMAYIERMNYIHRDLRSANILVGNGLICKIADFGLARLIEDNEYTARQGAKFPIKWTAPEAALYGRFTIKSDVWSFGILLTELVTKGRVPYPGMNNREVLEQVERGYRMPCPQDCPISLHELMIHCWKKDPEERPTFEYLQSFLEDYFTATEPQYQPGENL
Chain of Vascular endothelial growth factor receptor 2 (Homo sapiens) (P35968 whole entry): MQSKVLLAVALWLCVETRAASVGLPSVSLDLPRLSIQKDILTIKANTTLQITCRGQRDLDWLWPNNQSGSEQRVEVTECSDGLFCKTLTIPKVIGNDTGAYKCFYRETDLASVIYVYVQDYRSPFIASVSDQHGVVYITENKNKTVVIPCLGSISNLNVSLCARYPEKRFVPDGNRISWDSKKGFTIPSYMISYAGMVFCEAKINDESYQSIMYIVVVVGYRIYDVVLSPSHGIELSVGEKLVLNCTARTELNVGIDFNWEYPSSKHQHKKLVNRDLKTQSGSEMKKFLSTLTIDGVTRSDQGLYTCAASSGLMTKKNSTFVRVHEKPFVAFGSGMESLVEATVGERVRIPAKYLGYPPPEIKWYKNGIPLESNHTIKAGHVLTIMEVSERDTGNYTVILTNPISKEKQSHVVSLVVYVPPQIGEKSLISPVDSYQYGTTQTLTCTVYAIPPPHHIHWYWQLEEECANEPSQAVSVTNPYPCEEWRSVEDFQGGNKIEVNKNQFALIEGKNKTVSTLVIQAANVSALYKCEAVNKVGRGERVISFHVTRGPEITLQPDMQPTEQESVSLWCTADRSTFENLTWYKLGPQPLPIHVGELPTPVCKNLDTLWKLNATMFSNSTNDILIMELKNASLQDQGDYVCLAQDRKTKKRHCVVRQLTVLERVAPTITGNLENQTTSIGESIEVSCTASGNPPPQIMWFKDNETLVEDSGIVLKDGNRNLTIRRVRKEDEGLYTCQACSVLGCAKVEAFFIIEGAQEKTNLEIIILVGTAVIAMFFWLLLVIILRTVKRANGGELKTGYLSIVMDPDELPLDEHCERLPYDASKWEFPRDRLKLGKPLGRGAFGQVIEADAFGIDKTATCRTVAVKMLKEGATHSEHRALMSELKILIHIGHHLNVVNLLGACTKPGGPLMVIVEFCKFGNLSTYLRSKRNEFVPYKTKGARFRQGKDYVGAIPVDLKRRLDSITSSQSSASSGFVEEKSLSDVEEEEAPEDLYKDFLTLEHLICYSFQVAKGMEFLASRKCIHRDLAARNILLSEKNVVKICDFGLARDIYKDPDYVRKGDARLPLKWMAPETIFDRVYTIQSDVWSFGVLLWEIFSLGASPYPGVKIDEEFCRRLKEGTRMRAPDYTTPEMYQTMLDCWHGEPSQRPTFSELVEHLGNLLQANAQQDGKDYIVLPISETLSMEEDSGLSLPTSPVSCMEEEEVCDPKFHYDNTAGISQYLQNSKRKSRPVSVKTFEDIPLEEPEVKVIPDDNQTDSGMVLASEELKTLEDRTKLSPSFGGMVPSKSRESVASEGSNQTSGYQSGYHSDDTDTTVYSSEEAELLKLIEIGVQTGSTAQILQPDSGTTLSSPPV
Chain of Insulin receptor (Homo sapiens) (P06213 28-758 limits assumed): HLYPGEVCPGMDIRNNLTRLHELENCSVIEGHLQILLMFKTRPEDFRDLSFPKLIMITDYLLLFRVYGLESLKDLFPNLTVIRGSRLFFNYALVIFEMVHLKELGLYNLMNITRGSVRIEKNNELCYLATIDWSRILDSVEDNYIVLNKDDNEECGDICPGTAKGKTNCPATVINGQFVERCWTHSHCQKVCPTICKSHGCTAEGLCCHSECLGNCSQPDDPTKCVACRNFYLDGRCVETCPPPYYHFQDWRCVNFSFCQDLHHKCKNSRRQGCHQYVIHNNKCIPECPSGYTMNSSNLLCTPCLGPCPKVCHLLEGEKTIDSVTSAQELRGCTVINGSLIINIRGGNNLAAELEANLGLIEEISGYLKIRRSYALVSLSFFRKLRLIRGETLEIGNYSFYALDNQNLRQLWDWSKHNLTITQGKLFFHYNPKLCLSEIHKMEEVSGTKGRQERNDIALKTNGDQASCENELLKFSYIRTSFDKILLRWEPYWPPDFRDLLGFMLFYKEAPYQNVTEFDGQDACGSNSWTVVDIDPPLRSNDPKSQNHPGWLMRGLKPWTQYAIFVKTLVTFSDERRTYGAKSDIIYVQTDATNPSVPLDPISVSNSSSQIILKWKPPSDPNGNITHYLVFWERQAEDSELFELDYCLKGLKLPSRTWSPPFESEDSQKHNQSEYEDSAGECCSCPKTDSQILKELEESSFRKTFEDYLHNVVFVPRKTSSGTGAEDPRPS
Chain of Insulin receptor (Homo sapiens) (P06213 763-1382 limits assumed): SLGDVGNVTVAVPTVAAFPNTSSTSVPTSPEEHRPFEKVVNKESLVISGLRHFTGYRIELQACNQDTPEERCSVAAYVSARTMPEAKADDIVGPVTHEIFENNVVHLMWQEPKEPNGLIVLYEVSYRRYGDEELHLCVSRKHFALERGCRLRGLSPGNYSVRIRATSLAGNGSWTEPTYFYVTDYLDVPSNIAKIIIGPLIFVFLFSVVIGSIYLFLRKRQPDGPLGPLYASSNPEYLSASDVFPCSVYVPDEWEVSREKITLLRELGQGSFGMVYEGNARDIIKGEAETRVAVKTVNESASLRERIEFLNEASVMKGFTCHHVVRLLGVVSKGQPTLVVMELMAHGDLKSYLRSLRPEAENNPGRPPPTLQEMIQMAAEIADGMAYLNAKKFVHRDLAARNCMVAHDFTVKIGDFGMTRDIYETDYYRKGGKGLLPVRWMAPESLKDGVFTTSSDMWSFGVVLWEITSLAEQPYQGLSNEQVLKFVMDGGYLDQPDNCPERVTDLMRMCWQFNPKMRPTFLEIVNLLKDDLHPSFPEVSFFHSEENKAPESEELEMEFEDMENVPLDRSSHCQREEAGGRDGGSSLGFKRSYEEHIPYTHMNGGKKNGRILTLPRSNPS
Chain of Tyrosine-protein kinase HCK (Homo sapiens) (P08631 2-526 limits assumed): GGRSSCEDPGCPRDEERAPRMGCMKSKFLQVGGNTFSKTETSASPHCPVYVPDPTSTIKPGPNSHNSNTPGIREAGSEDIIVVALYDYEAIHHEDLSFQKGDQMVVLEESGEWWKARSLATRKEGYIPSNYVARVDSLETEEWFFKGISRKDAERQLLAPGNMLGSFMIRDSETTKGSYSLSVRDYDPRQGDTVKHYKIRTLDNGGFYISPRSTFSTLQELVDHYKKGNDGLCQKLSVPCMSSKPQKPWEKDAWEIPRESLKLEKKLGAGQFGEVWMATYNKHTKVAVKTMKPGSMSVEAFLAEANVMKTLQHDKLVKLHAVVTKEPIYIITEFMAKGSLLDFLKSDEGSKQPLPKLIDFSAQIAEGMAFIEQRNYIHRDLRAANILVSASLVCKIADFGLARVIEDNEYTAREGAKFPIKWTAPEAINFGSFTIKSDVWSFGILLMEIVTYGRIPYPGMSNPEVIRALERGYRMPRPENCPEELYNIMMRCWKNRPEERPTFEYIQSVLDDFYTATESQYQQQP

Structure (SMILES)	inhibition [1]	inhibition [2]	inhibition [3]	inhibition [4]	inhibition [5]	inhibition [6]	inhibition [7]	inhibition [8]	inhibition [9]	inhibition [10]	inhibition [11]	inhibition [12]	inhibition [13]	inhibition [14]	inhibition [15]	inhibition [16]	inhibition [17]	inhibition [18]	inhibition [19]	inhibition [20]
COc1ccc2[nH]c3c4[nH]c5ccc(OC)cc5c4c4c(c3c2c1)C(=O)NC4=O	19%	20.1%	75.6%	5.28%	4.22%	6.91%	10.3%	3.27%	6.93%	1.85%	6.11%	0.96%	5.89%	-0.61%	-1.31%	-1.14%	12.8%	42.5%	68.3%	31.3%
COc1cccc(-c2c[nH]c3c(N/N=C/c4ccncc4)ncnc23)c1	58.7%	12.8%	51.8%	0.05%	2.22%	1.17%	3.79%	3.25%	2.79%	1.15%	3.59%	4.4%	15.3%	1.76%	15.1%	0.32%	24.9%	17.6%	61%	45.5%
Cc1ccc(O)cc1Nc1ccnc2cc(-c3ccccn3)ccc12	88.5%	70.9%	87.9%	5.77%	4.82%	5.4%	5.51%	5.36%	3.66%	1.62%	2.42%	7.02%	3.25%	2.62%	3.62%	-1.06%	0.79%	78.6%	93.5%	10.4%
COC(=O)c1sc(-n2cnc3cc(OC)c(OC)cc32)cc1OCc1ccccc1C(F)(F)F	56.3%	9.79%	28.1%	0.42%	0.25%	5.09%	5.96%	1.78%	-0.14%	1.1%	1.09%	3.38%	-0.23%	0.91%	5.28%	0.11%	10.7%	15.2%	49.6%	2.41%
CCN1CCC(CC(=O)Nc2n[nH]c3nnc(-c4cccc(F)c4F)cc23)CC1	3.55%	3.51%	1.32%	0.88%	2.99%	1.72%	4.05%	1.41%	0.88%	-1.01%	1.3%	3.38%	4.71%	0.88%	0.1%	-2.12%	1.45%	0.77%	4.46%	0.04%
CC(=O)NCc1cccc(C#Cc2cncnc2Nc2ccc(OCc3cccc(F)c3)c(Cl)c2)c1	3.27%	2.8%	2.97%	0.82%	1.07%	2.9%	0.68%	-0.93%	-0.28%	0.36%	0.81%	0.65%	4.76%	-0.2%	-3%	-0.21%	4.46%	0.67%	8.91%	-1.01%
c1cc(-c2cnn3nc(N4CCOCC4)ccc23)nc(NC2CC2)n1	4.87%	7.14%	11.7%	4.81%	5%	4.73%	8.56%	2.65%	1.15%	1.06%	3.22%	0.54%	-6.96%	2.21%	1.85%	-1.14%	-0.05%	12.9%	48%	6.83%
O=C(Nc1n[nH]c2cc(-c3ccc(F)cc3)ccc12)C1CC1	3.69%	5.36%	8.36%	4.19%	0.88%	3.21%	5.18%	1.75%	1.45%	1.07%	2.49%	1.55%	4.17%	1.12%	1.73%	-0.91%	-0.96%	6.51%	19.5%	3.1%
CCn1c(-c2nonc2N)nc2c(C#CC(C)(C)O)nc(OC[C@H](N)c3ccccc3)cc21	4.61%	2.17%	9.34%	6.38%	2.6%	7.87%	1.38%	0.82%	2.71%	2.08%	1.49%	1.86%	-0.29%	-0.06%	1.71%	-2%	-0.34%	59.6%	96.1%	3.94%
Clc1ccc(-c2nn3ncccc3c2-c2ccnc(Nc3ccccc3)n2)cc1	43.5%	7.64%	34.1%	3.71%	5.4%	2.64%	4.44%	0.65%	0.7%	1.38%	2.29%	-4.43%	-2.06%	1.44%	0.88%	0.42%	2.99%	11.2%	42.1%	11.7%
CC(C)COC(=O)c1ccc2c(c1)/C(=C/Nc1ccc(S(N)(=O)=O)cc1)C(=O)N2	71.6%	4.68%	38.5%	0.52%	1.72%	2.06%	2.17%	-3.52%	0.22%	0.34%	5.29%	0.07%	12.7%	-0.31%	12.3%	2.41%	45.5%	40.4%	71.5%	-0.74%
CN1CCC(n2cnc(-c3ccc(F)cc3)c2-c2ccnc(N)n2)CC1	7.42%	3.15%	7.9%	0.43%	3.19%	2.01%	5.41%	0.89%	1.43%	1.04%	6.65%	1.99%	8.12%	0.06%	0.49%	-0.36%	-2.05%	3.28%	10.8%	1.87%
NC(=O)c1sc(-n2cnc3ccc(C(F)(F)F)cc32)cc1OCc1ccccc1Br	4.41%	5.59%	5.95%	3.3%	1.19%	4.46%	5.5%	1.61%	0.64%	1.03%	-0.19%	3.49%	10.6%	1.84%	3.26%	-1.41%	0.92%	6.34%	7.31%	5.23%
COC(=O)Nc1nc2ccc(Oc3ccc(NC(=O)Nc4cccc(Cl)c4)cc3)cc2[nH]1	2.41%	3.38%	2.91%	3.52%	2.1%	-1.15%	0.68%	-1.26%	-0.57%	0.74%	0.42%	0.77%	4.07%	0.38%	-0.26%	-0.87%	-0.3%	32.4%	62.5%	72.9%
Fc1ccc(-c2cc(-c3c[nH]nc3-c3ccccn3)ccn2)cc1	5%	5.58%	6.04%	0.26%	1.04%	6.47%	5.34%	2.45%	2.16%	0.99%	0.13%	4.79%	14.2%	1%	0.86%	-0.89%	-3.5%	7.31%	22.2%	5.29%
CN(C)CCOc1ccc(-c2nc(-c3ccncc3)c(-c3ccc4c(c3)CC/C4=N\O)[nH]2)cc1	8.51%	3.04%	8.01%	4.59%	3.85%	5.62%	2.19%	6.12%	3.86%	0.77%	1.79%	3.43%	1.76%	1.76%	1.36%	-1.43%	0.64%	3.5%	5.84%	4.23%
CC(=O)Nc1cccc(C#Cc2cncnc2Nc2ccc(OCc3cccc(F)c3)c(Cl)c2)c1	5.51%	5.81%	9.29%	1.84%	2.53%	3.44%	1.06%	2.25%	1.77%	1.8%	2.79%	6.03%	3.66%	4.37%	6.59%	0.59%	4.13%	9.03%	12.6%	1.83%
CC(C)(CO)CNC(=O)c1ccc2c(c1)/C(=N/Nc1ccc(S(N)(=O)=O)cc1)C(=O)N2	53.7%	0.91%	21.2%	-4.8%	-2.3%	-1.59%	-0.37%	-2%	-2.31%	-1.6%	1.2%	1.29%	2.13%	-1.03%	1.02%	-0.67%	13.5%	9.03%	56%	-4.53%
CCNC(=O)O[C@H]1CN[C@H](C#Cc2cc3ncnc(Nc4ccc(OCc5cccc(F)c5)c(Cl)c4)c3s2)C1	1.8%	5.66%	5.6%	3.27%	2.91%	0.78%	6.61%	0.8%	1.47%	1.32%	1.96%	7.02%	-0.58%	3.47%	2.64%	-1.24%	1.79%	6.2%	4.4%	4.29%
Fc1ccc(-c2nn3ccccc3c2-c2ccncc2)cc1	1.04%	1.96%	5.95%	0.6%	0.31%	1.92%	4.03%	-0.72%	0.71%	1.1%	1.56%	0.87%	-0.62%	0.36%	1.23%	-0.48%	0.18%	3.84%	9.61%	1.23%
O=S(=O)(CCNCc1ccc(-c2ccc3ncnc(Nc4ccc(OCc5cccc(F)c5)c(Cl)c4)c3c2)o1)c1ccccc1	4.09%	7.05%	8.65%	4.87%	7.55%	3.73%	6.24%	4.04%	4.07%	0.82%	2.79%	3.16%	5.23%	1.04%	1.11%	-3.52%	-1.28%	5.96%	8.62%	6.8%
COc1ccc(-c2nn3ncccc3c2-c2ccnc(Nc3ccc4c(c3)OCCO4)n2)cc1	36.6%	13.4%	46%	-3.1%	7.28%	1.21%	24.1%	0.02%	3.24%	-1.45%	0.71%	1.48%	1.48%	-0.19%	-0.78%	-1.66%	-0.04%	11.3%	64%	40.5%
